Hit rate of the full screen: of about 65,000 compounds, about 2,100 (3.2%) showed an effect of 50% or more. The median lay at about -52%. Shown is part of a subset that was picked to be rich in strong results.
Test system: Plasmodium falciparum
Test: Screen against P. falciparum Asexual Blood Stage (ABS), at 5uM
Format: functional, Dd2
Conditions: tested at 5 uM

SMILES | INHIBITION [%]
CC(=O)N1CCC(c2nc3ccc(-c4cccc(F)c4)cn3n2)CC1 | -83.5
CCn1ncc2c1CN(CCc1cccc(Cl)c1)CC2COC (stereo not given) | -27.5
Cc1n[nH]c(C2CN(C(=O)c3ccco3)CCO2)n1 (stereo not given) | -132
COc1ccc2[nH]nc(CN3CCC(C(C)N4CCCC4)CC3)c2c1 (stereo not given) | 38.8
Cc1nccn1CCCn1cncc1-c1ccc2c(c1)CCC(C)N2C (stereo not given) | 66.4
OC1(CNCc2csc(-c3ncccn3)n2)CCCNC1 (stereo not given) | -26.6
COCC(=O)N1CCCC1c1ccc(C(=O)NCCN2CCCCC2)s1 (stereo not given) | -139
CN(Cc1ccco1)[C@@H]1CN(Cc2nccn2C)[C@@H]2CCCO[C@H]12 | -23.8
O=C(N[C@H]1CN(c2nc(CO)cs2)C[C@@H]1C1CC1)C1CCCCC1 | -26.4
Cn1ccnc1C(=O)N1CCC2(CCN2c2ncccn2)C1 (stereo not given) | -49.3
Cc1cnccc1-c1cnn(CCNC(=O)c2ccccn2)c1C1CC1 | 40.2
CN1CCCCC1C(=O)N1CCN(c2ccccc2C#N)CC1 (stereo not given) | 11.5
O=C(NCC1CCS(=O)(=O)C1)c1ccco1 (stereo not given) | -48
COCc1cc(O)nc(C2CCCN(Cc3ccc(OC)cc3)C2)n1 (stereo not given) | -29.3
CSCCCN1CCCC(Cn2ccnc2)C1 (stereo not given) | -62
Cc1nc(C(C)C)sc1C(=O)NCCn1nc2ccccn2c1=O | 59.1
Cc1cccc(NC2CCc3c2[nH]c(=O)n(C2CCCCC2)c3=O)c1C (stereo not given) | -28.8
Cc1ccc(-n2cccn2)cc1S(=O)(=O)N1C[C@H]2CC[C@@H](C1)N(C)C2 | 63.6
CCOCC(=O)NCc1cc(Br)ccc1OC(F)F | -119
CN(Cc1cn2ccccc2c1C#N)C1CCCN(c2cccnn2)C1 (stereo not given) | -92.9
CCC(NC(=O)CN(C)Cc1ccc(C)o1)c1ccc(Br)cc1 (stereo not given) | 37.3
COc1cccc(CN(C)C(=O)CN2CC(n3nc(C)cc3C)C2)c1 | 63.3
CSCC(C)N(C)C(=O)c1nn(-c2ccc(F)cc2C)cc1O (stereo not given) | -118
CN(C)CC1CSCCCN1C(=O)c1ccc(-n2cccc2)cc1 (stereo not given) | 63
CN1CCS(=O)(=O)[C@@H]2CCN(C(=O)c3ccccc3)CC[C@@H]21 | -102
COCCN1CCCCC12CC(=O)N(c1ccccc1OC)C2 (stereo not given) | -78.3
c1ccc(COC[C@H]2CC[C@H]3[C@H](CCN3Cc3ccccn3)O2)nc1 | -2.2

SMILES | INHIBITION [%]
CC(C)(CO)CCCNC(=O)NC1(c2cccc(F)c2)CC1 | -79.4
Cn1cc(CNC2CCCOc3c(Cl)cccc32)cn1 (stereo not given) | 20.3
CNC(=O)CC1CC2(CCN(c3ncccn3)CC2)c2ccccc21 (stereo not given) | -87
OC[C@H]1CN(C2Cc3ccccc3C2)C[C@H]1CN1CCC(O)CC1 | 15.1
CCCN(C(=O)c1ccncc1)c1nc2c(s1)CCc1c-2cnn1C | 55.6
CNC(=O)c1cn2cc(-c3ccccc3Cl)n(CC=C(C)C)c(=O)c2n1 | 68.2
Cn1c(CCC(=O)N2CCCC3(CC2)CNC(=O)O3)nc2cccnc21 (stereo not given) | -38.1
COC[C@@H]1CC[C@H]2[C@H](CCN2S(=O)(=O)c2ccc(C)cc2)O1 | -3.1
O[C@@H]1C[C@H]2CN(Cc3ccccc3)[C@H](Cc3ccccc3)CN2C1 | 69.1
COc1ccc(F)c(-c2cc(C)nc(N)n2)c1 | -23.9
COCCN1CCC2(CC1)CN(C(=O)c1ccco1)CCO2 | -29.3
CCN(CC)CCNC(=O)c1cc(C(C)C)nc(N2CCCC2)n1 | -32.6
Cc1ccc(-c2nccn2-c2ccc(OC3CCN(C)CC3)cc2)o1 | 55.1
COc1ccc(-c2cc(CNc3ncnc4c3CCNCC4)no2)cc1 | 16
Cc1nn(C)c(N2CCOCC2)c1CNCc1ccnc(N(C)C)c1 | -24.8
Cc1nnc(N2C[C@@H](OCCCn3cccn3)[C@H]3OCCC[C@H]32)s1 | -31.4
Cc1ccc(C(C)NC(=O)N2CCCN(CC(F)F)CC2)s1 (stereo not given) | -73.5
Cc1ccc(-c2nnc(CN3CCCC(Cn4cncn4)C3)o2)cc1 (stereo not given) | -182
O=C(N1CCCC1)N1CCC[C@]2(C[C@@H](Oc3ncccc3F)CO2)C1 | -39
CNS(=O)(=O)c1cccc(C(C)NCc2ccncc2)c1 (stereo not given) | -51.1
Cc1cc(C)c2nc(C3CC3)cc(C(=O)N3CCCC3C(N)=O)c2c1 (stereo not given) | -98.6
CC(c1ccc(F)cc1F)N1CCN(CCC(=O)O)CC1 (stereo not given) | -11.3
CCOc1ccc(N(C)Cc2nnc(C3CC3)o2)cc1 | 61.5
CN(C)C(=O)c1cn[nH]c1C1(C)CCCN(Cc2ccccn2)C1 (stereo not given) | -73.2
CCC(=O)N1CCC2(CC1)C(c1cccnc1)CC(=O)N2CCOC (stereo not given) | -104
CO[C@H]1CN(Cc2c(C)ccc3ncccc23)CC[C@H]1N | 67.2
Cn1cc(C[C@H]2[C@H](O)CCN2Cc2ccc(F)cc2)cn1 | 6.42

SMILES | INHIBITION [%]
Cc1csc2c(N3CCC(NCCCc4ccncc4)CC3)ncnc12 | 64.6
CC(C)(O)CN1CCN(C(=O)c2cccc3cccnc23)CC1 | 24.5
CN1CCO[C@H]2CN(S(=O)(=O)c3ccc(C#N)cc3)C[C@H]21 | -81.8
NC(=O)c1cccc(CN2CCc3c(ncn3C3CC3)C2)c1 | -158
Cn1cnc2c1CCN(Cc1csc(-c3ccco3)n1)C2 | 51.3
Nc1ncccc1C(=O)NCc1cccc(Cl)c1 | -96.4
CC(Cn1ccnc1)NC(=O)NCCc1cccnc1 (stereo not given) | 30.9
CCOCCOC(C)C(=O)NCc1cn2cc(Cl)ccc2n1 (stereo not given) | -73.4
c1ccc(Cc2noc(CN3CCCCC3Cn3cncn3)n2)cc1 (stereo not given) | -14.9
CCCS(=O)(=O)N1CCC2(CC1)CN(CC1CCOC1)c1ccccc12 (stereo not given) | 50.8
c1cc(CN2CCCC2)ccc1CNc1cncc2nnnn12 | -31.2
CCCOc1ncccc1CNc1nnc(C)c(C)c1C#N | -121
Cc1ccc(OCC(=O)Nc2ccc(S(C)(=O)=O)cc2)cc1C | -89.1
CCc1c(C)sc2c1c(N)nc(=O)n2CCCN(C)C | -147
COc1ccc(OC)c(CNCc2c(C(C)C)nn(C)c2N(C)C)c1 | 69.3
CCc1cc(N2CCCNCC2)n2nc(C)c(C)c2n1 | 54.5
Cc1nc(CN2CCCCC2CCc2ccc(O)cc2)no1 (stereo not given) | -168
COCCNC(=O)c1nnc2ccc(N3CCOCC3)cc2n1 | -19.6
O=C(c1cccc(F)c1Cl)N(CCO)CC1CC1 | 9.7
CC(=O)N1CCCC1c1ccnc(Nc2cncnc2)n1 (stereo not given) | -101
CC(=O)N1CCN(CCNS(=O)(=O)c2cccc(F)c2)CC1 | -72.6
Cc1nc2ccn(C(C)C)c(=O)c2cc1C(=O)O | -39.7
Cc1ccc(CNC(=O)NC2CCCc3c2cnn3CCO)cn1 (stereo not given) | -91.3
CCC(CN1CCCC1)NC(=O)C1(c2ccc(F)cc2)CC1 (stereo not given) | 59.1
c1ccc(CN2CCCn3nnc(Cn4cccc4)c3C2)nc1 | -33.7
CC(Cn1cncc1-c1cnn(Cc2ccccc2)c1)N1CCCCC1 (stereo not given) | 65.7
Cc1ncc(CN2CC[C@@](C)(O)[C@H](Oc3cccc(F)c3)C2)cn1 | -18.7

SMILES | INHIBITION [%]
O=C([C@H]1C[C@@H]2CCN(c3cccc(F)c3)C[C@H]2O1)N1CCCC1 | -20.3
O=C(c1cccnc1N1CCCCC1)N1CCCC(n2ccnc2)C1 (stereo not given) | 29.5
COc1cccc(CN2CCCCC2CN2CCOCC2)c1F (stereo not given) | 4.8
Cc1cc(C(=O)NCc2ccnc(N3CCN(C)CC3)c2)c(C)s1 | 32.2
Cc1cc(CNCC2(O)CCOCC2)ccc1F | 16.2
CC(NC(=O)NCCCN(C)S(C)(=O)=O)c1ccc(F)cc1 (stereo not given) | -109
Cc1noc(C2CCN(C(=O)c3ccc(C(F)(F)F)nc3)CC2)n1 | 57
Cc1c(C(=O)NCC(C)C)nnn1-c1cccc2c1CCN(C)C2 | 26.2
O=S(=O)(c1ccc(Cl)s1)N1CCCn2ncnc21 | -131
CC(C)Oc1cc(N2C[C@H](C3CC3)[C@@H](N)C2)nc(N)n1 | -211
O=S1(=O)NC(c2ccnc(N3CCOCC3)n2)=Nc2ccccc21 | -15.8
Cc1nc(CN2CCCC(N(C)CCCc3ccccc3)C2)no1 (stereo not given) | -0.463
Cc1ccc2c(c1)C(NC1CCN(C)CC1)CCCO2 (stereo not given) | 66.8
Cc1ccc(S(=O)(=O)N2C[C@H]3C[C@H](NC(=O)c4ccccn4)[C@H]3C2)cc1 | -55.2
NCC(=O)N1CCC(c2cccc(Oc3ccccc3)n2)CC1 | -20.5
CC(C)N(CC1CCCN(Cc2ccon2)C1)C(=O)OC(C)(C)C (stereo not given) | -5.65
c1cnc(NC2COC3(CCN(Cc4ccoc4)CC3)C2)nc1 (stereo not given) | -27.7
O=C(CC1CC1)N[C@@H]1CN(C(=O)c2ccsc2)C[C@@H]2CCCO[C@@H]21 | -17.8
Cn1cc(C2CCCN2CCCn2c(=O)oc3ccccc32)cn1 (stereo not given) | 8.65
COc1cc2nc(NCc3cc(C)on3)nc(N)c2cc1OC | 61.4
CC(C)(C)c1nnc(CN2CCCC(Cn3cncn3)C2)o1 (stereo not given) | -204
COc1ccccc1CCN1CCCC(CN(C)Cc2c[nH]c(C)n2)C1 (stereo not given) | 67.4
Cc1ccc2c(c1)CCC2NCc1c(C)nn(C)c1N1CCOCC1 (stereo not given) | 64.2
Cc1nc(CN2CC[C@@H](OCC3CC3)[C@@H]2Cc2cccnc2)cs1 | 6.96

— ChEMBL document CHEMBL4513216, “Probing the Open Global Health Chemical Diversity Library for Multistage-Active Starting Points for Next-Generation Antimalarials” (ACS Infect Dis, 2020)
